Test results reported in PubChem BioAssay (EPA / NIEHS).
Inconclusive results are not listed. The source made the active and inactive calls. Rule for the calls: active = hit-call score of the fitted dose curve at least 0.9, where 1 is the maximum; inconclusive = response in the unintended direction; inactive = score below 0.9.

What follows are compounds tested against Cellular tumor antigen p53 (Homo sapiens) (UniProt P04637) (assay: TOX21_p53_BLA_p4_ratio: Tox21 HCT-116 p53 Agonism Beta-lactamase Assay, Ratio, Phase 4 (AID 2283601)).
Sequence of Cellular tumor antigen p53 (Homo sapiens) (P04637 whole entry, looked up): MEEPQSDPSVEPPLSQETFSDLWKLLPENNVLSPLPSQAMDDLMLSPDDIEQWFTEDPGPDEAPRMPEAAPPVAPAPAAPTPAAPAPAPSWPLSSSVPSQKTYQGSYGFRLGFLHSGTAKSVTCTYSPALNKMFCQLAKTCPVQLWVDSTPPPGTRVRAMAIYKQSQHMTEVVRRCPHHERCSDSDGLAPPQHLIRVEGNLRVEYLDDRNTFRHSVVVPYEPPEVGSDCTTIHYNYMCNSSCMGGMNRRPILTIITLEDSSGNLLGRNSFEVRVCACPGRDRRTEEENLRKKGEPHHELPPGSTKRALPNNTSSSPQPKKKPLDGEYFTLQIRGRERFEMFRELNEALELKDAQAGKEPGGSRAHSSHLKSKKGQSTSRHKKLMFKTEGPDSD
Method in brief: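 HCT-116 p53 beta-lactamase reporter cells (4000/well) preincubated 5 h, then compound (217-fold dilution of DMSO stock) for 16 h at 37C. CCF4-AM substrate added 2 h at room temperature; 460/530 nm emission ratio fitted upward versus DMSO.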
`CSc1ccc(C(=O)c2[nH]c(=O)[nH]c2C)cc1` was tested, and the outcome was “inactive”. `CCOC(=O)O[C@]1(C(=O)COC(=O)CC)CC[C@H]2[C@@H]3CCC4=CC(=O)C=C[C@]4(C)[C@H]3[C@@H](O)C[C@@]21C` was tested, and the outcome was “inactive”. With `NS(=O)(=O)c1cc(C(=O)O)cc(N2CCCC2)c1Oc1ccccc1` the outcome was “inactive”. For `CC(=O)Nc1ccc(OC(C)=O)cc1`, the outcome was “inactive”. With `OC[C@H]1O[C@@H](O[C@@H]2[C@@H](CO)O[C@](O)(CO)[C@H]2O)[C@H](O)[C@@H](O)[C@H]1O` the outcome was “inactive”. In the case of `CC1=C(C/C=C(\C)CCC[C@H](C)CCC[C@H](C)CCCC(C)C)C(=O)c2ccccc2C1=O`, the outcome was “inactive”. For `OC(CN1CCCCC1)c1cc(-c2ccccc2)on1` (stereo unspecified), the outcome was “inactive”. With `CCc1nn(CCCN2CCN(c3cccc(Cl)c3)CC2)c(=O)n1CCOc1ccccc1` the outcome was “inactive”. With `CCCCCCCCCC#N` the outcome was “inactive”. With `CC(O)Cn1cnc2c1c(=O)n(C)c(=O)n2C` (stereo unspecified) the outcome was “inactive”. For `COC(=O)C1=C(C)NC(C)=C(C(=O)OC)C1c1ccccc1[N+](=O)[O-]`, the outcome was “inactive”. `Oc1ccc(-c2ccc(O)cc2)cc1` was tested, and the AC50 was 46.8 µM (active). In the case of `CC(=O)O[C@H]1C[C@@H]2CC[C@@H]3[C@H](CC[C@@]4(C)[C@H]3C[C@H](N3CC[N+](C)(C)CC3)[C@@H]4OC(C)=O)[C@@]2(C)C[C@@H]1N1CC[N+](C)(C)CC1`, the outcome was “inactive”. `C[C@@H](CN(C)C)CN1c2ccccc2Sc2ccccc21` was tested, and the outcome was “inactive”. For `CCC(O)C(C)(C)C` (stereo unspecified), the outcome was “inactive”. With `COC(=O)C(CN)c1c[nH]c2ccc(OC)cc12` (stereo unspecified) the outcome was “inactive”. In the case of `CC(C)CNCC(C)C`, the outcome was “inactive”. For `CCOC(=O)COc1ccc2c(C)c(CCN(CC)CC)c(=O)oc2c1Cl`, the outcome was “inactive”. With `CCCCC(=O)N(C)C` the outcome was “inactive”. `CCCCCCCC/C=C\CCCCCCCCCCCC(=O)O` was tested, and the outcome was “inactive”. In the case of `C[Si](C)(C)Cl`, the outcome was “inactive”.
